# Screening data: PubChem, Sanford-Burnham Center for Chemical Genomics
# Only a selection was taken, and hits are over-represented in it overall.
# ER stress surv – ER stress cell death inhibition; CSM14.1 thapsigargin ER stress survival, ATP luminescence; relative survival (cellular ATP), % at 15 µg/mL (by protocol); 48,000 tested, 0.33% active;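 active = survival measured by cellular ATP above 50% at 15 µg/ml in the first screen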;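 note: cell death triggered by about 15 µM thapsigargin; ATP read 24 h after thapsigargin was added; plate controls were thapsigargin with DMSO for no effect and DMSO without thapsigargin for full effect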
# * hit, by the source's call.
SMILES,ER stress surv
COc1cccc(N2C(=O)/C(=C/c3cc(OC)c(OC)c(OC)c3)SC2=S)c1,7.4
C=C(C)CSc1nnc2nc(C)cc(C)n12,9.0
O=C(/C=C/c1ccc2c(c1)OCO2)c1ccc(Br)cc1,3.6
CCOc1ccc(-c2csc(/C(C#N)=C/c3ccc(Cl)cc3)n2)cc1,3.8
O=C(c1cccc(F)c1)N1CCN(Cc2cccc(F)c2)CC1,6.4
COc1ccc(C(=O)N2CCN(Cc3cccc(F)c3)CC2)cc1,5.2
CN(C)c1ccc(/C=C/C(=O)c2ccc(Br)cc2)o1,56.0*
O=C(/C=C/c1ccc([N+](=O)[O-])o1)c1ccc(Br)cc1,4.4
O=C(Nc1cccc(C(F)(F)F)c1)c1cc2c(ccc3ccccc32)oc1=O,2.3
Cn1cccc1/C=C1/C(=O)NC(=S)N(c2cccc(Cl)c2)C1=O,-7.6
O=C(CC(NC(=O)c1ccccc1)c1ccccc1)OCC(=O)N1c2ccccc2Sc2ccccc21 (stereo not given),2.7
O=C(c1cccc(F)c1)N1CCN(Cc2cccc(Oc3ccccc3)c2)CC1,60.2*
